Experimental data taken from PubChem BioAssay (NCI).
The panel holds about 83,000 compounds, 20% with a hit somewhere; the sample as a whole holds those more often.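 Growth was measured after 48 h exposure to one concentration of compound in 96-well plates. Values under 10 count as active.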 Values without a mark were called inactive. Active and inactive are the calls of the source.

Key:
Test in all cases: NCI-60 one-dose screen, 48 h (100 = growth as untreated, 0 = no growth, -100 = all killed)
Settings in all cases: 10 µM unless noted
HCT-15 colon = test system: HCT-15 colon
HT29 colon = test system: HT29 colon
SNB-75 CNS = test system: SNB-75 CNS
SNB-19 CNS = test system: SNB-19 CNS
U251 CNS = test system: U251 CNS
PC-3 prostate = test system: PC-3 prostate
SK-MEL-5 melanoma = test system: SK-MEL-5 melanoma
LOX IMVI melanoma = test system: LOX IMVI melanoma
SK-MEL-28 melanoma = test system: SK-MEL-28 melanoma
SK-MEL-2 melanoma = test system: SK-MEL-2 melanoma
EKVX NSCLC = test system: EKVX NSCLC
SN12C renal = test system: SN12C renal
UO-31 renal = test system: UO-31 renal
TK-10 renal = test system: TK-10 renal
ACHN renal = test system: ACHN renal
CAKI-1 renal = test system: CAKI-1 renal
A498 renal = test system: A498 renal
MOLT-4 leukemia = test system: MOLT-4 leukemia
CCRF-CEM leukemia = test system: CCRF-CEM leukemia
UACC-62 melanoma = test system: UACC-62 melanoma

Row | SMILES | growth (HCT-15 colon) | growth (HT29 colon) | growth (SNB-75 CNS) | growth (SNB-19 CNS) | growth (U251 CNS) | growth (PC-3 prostate) | growth (SK-MEL-5 melanoma) | growth (LOX IMVI melanoma) | growth (SK-MEL-28 melanoma) | growth (SK-MEL-2 melanoma) | growth (EKVX NSCLC) [%] | growth (SN12C renal) | growth (UO-31 renal) | growth (TK-10 renal) | growth (ACHN renal) | growth (CAKI-1 renal) | growth (A498 renal) | growth (MOLT-4 leukemia) | growth (CCRF-CEM leukemia) | growth (UACC-62 melanoma)
1 | O=C1C=C(SCCO)C(=O)c2ccccc21 | -68.5% (active) | 95.7% | -83.9% (active) | 15% | -37.2% (active) | 62.3% | -98% (active) | -57.5% (active) | 42.9% | 28.4% | 53.5 | -87.1% (active) | -37.4% (active) | 95.9% | -74% (active) | 47.5% | 113% | 2.43% (active) |  | 
2 | CCCCNC(=O)c1ccc2c(c1)nc(-c1ccccc1)n2C1CCCCC1 | 72.5% | 50.3% | 114% | 110% | 99% | 90.9% | 93.7% | 92.6% | 106% | 101% | 88.4 | 102% | 79.1% | 130% | 102% | 109% | 101% | 94.6% | 86.5% | 
3 | CCn1cc(C(=O)N/N=C/c2cccc(F)c2)c(=O)c2cc(F)c(N3CCNC(C)C3)c(F)c21 (centres undefined) | -81.8% (active) | -87.2% (active) | 90.1% | -59.4% (active) | -74.3% (active) | 69.6% | 52.6% | -90.9% (active) | -64.3% (active) | 104% |  |  | 20.6% | 101% |  | 66.7% | 99.2% | -26% (active) | -47% (active) | 64.8%
4 | CCCCCCCCCCOC(=O)c1nn(C(C)=O)c2cc(C)c(C)cc12 | 98.8% | 92.1% | 115% | 105% | 93.3% | 73.7% | 99.5% | 87.9% | 109% | 104% |  |  | 71.7% | 104% | 97.1% | 88.8% | 79.1% | 82.7% | 92.2% | 93.3%
5 | COc1cc(/C=C2\C(=O)N(CCCOc3cc(O)c4c(=O)cc(-c5ccccc5)oc4c3)c3ccccc32)cc(OC)c1O | 42.4% | -16.1% (active) | 47.6% | 80.6% | 60.9% | 67% | 71.9% | 58.8% | 90.9% | 81.1% | 88.4 | 91.3% | 61.9% | 87% | 93.3% | 85.2% | 91.7% | 64.7% | 70.2% | 
6 | O=CN1N=C(c2cccc(Nc3ccnc4cc(Cl)ccc34)c2)CC1c1ccc(Cl)cc1 (centres undefined) | 29.5% | -24.8% (active) | -17.4% (active) | 49% | 18.9% | 23.1% | 12.7% | 24.2% | 52.7% | 9.56% (active) |  | 34.1% | 22.7% | 45% | 45.5% | 18.8% | 11.4% | 13.7% | 12.2% | 
7 | Cc1cc(C(=O)CCCC(=O)c2cc(C)c(O)c(C)c2)cc(C)c1O | 79.2% | 92.3% | 69.7% | 88.1% | 89.6% | 84.1% | 29.2% | 87.2% | 105% | 101% | 111 | 97.8% | 83.6% | 105% | 91% | 93.5% | 91.9% | 106% |  | 
8 | CC(C)(C)OC(=O)CN1CCc2c(sc3ncnc(N4CCN(c5ccc(F)cc5)CC4)c23)C1 | 96.6% | 98.7% | 82.6% | 88% | 85.5% | 69.2% | 92% | 96.7% | 92.5% | 92.1% | 95.5 | 91.6% | 51.7% | 100% | 85.7% | 80.6% | 68.7% | 53.4% | 59.2% | 
9 | CN(C)Cc1ccc(NC(=O)c2cncc(C#Cc3cnc(N)c4ncccc34)c2)cc1C(F)(F)F | -50.6% (active) | -50.1% (active) | 82.2% | -8.43% (active) | -57.5% (active) | 92.2% | 24.8% | -79.9% (active) | -83.1% (active) | 40.5% |  | 69.9% | -82% (active) | 110% |  | 83% | 60.6% | 43.5% | -6.13% (active) | 45.1%
10 | COc1cc2c(cc1-c1c(C)noc1C)ncc1nc(CN3CCOCC3)n([C@H](C)COC(F)F)c12 | 23% | 12.1% | 3.11% (active) | 45.1% | 61.3% | 32.3% | 19.8% | 12.1% | 59.3% | 36.7% | 49.6 | 56.7% | 14.1% | 2.77% (active) |  | 35.1% | -7% (active) | 59.5% | 44% | 
11 | C#Cc1cccc(NC(=O)C2CCCCN2C(=O)CCl)c1 (centres undefined) | -54.7% [8.25 µM] (active) | -52.5% [8.25 µM] (active) | -5.47% [8.25 µM] (active) | 20.1% [8.25 µM] | -62.2% [8.25 µM] (active) | -7.93% [8.25 µM] (active) | -81.7% [8.25 µM] (active) | -74.6% [8.25 µM] (active) | 2% [8.25 µM] (active) | -51.7% [8.25 µM] (active) |  | -92.3% [8.25 µM] (active) | -97.3% [8.25 µM] (active) | 9.36% [8.25 µM] (active) |  | -95.5% [8.25 µM] (active) | 58.5% [8.25 µM] | -13.7% [8.25 µM] (active) | -11.9% [8.25 µM] (active) | -84.8% [8.25 µM] (active)
12 | CSc1ccc2c3c(n(C[C@H](O)CO)c(=O)c2c1)-c1ccccc1C3=O | 18.6% | 16.5% | 61.2% | 32.6% | 14.2% | 44.5% | 44.3% | -3.11% (active) | 72.3% | 104% | 77.1 | 23.1% | 19.9% | 70.7% | -41% (active) | 27.9% | 52.3% | -17.8% (active) | -4.25% (active) | 
13 | COc1cc(C=Nc2oc(-c3ccccc3)c(-c3ccccc3)c2C#N)cc(CN2CCCC2)c1O | 103% | 107% | 66.8% | 94.6% | 93.2% | 86.8% | 104% | 96.5% | 112% | 105% | 91.8 | 91.8% | 68% | 123% | 85.1% | 77.3% | 64.4% | 104% | 102% | 
14 | C#CCOc1cccc(Nc2ncnc3c2ncn3C2CCN(C(=O)CCl)C2)c1 (centres undefined) | 1.63% (active) | -68.4% (active) | -3.65% (active) | 13.7% | -92% (active) | -14.2% (active) | -85.7% (active) | -86.5% (active) | -43.9% (active) | -0.328% (active) |  | -71.3% (active) | -97.8% (active) | -83.8% (active) | -98.9% (active) | -97.4% (active) | 85.9% | -26.8% (active) | -28% (active) | 
15 | COC(=O)c1ccc2cc(OC)c(OC)cc2c1 | 100% | 90.7% | 97.8% | 99.5% | 95.7% | 92.1% | 108% | 109% | 102% | 134% | 84.8 |  | 100% | 103% | 106% | 91.6% | 75.4% | 85.8% | 91% | 
16 | CN(C)c1ccc(/C=C2\C=C(c3nc4ccccc4s3)OC2=O)cc1 | 102% | 98.2% | 87.2% | 95.3% |  | 78.5% | 96.4% | 91% | 106% | 107% | 94 | 97.1% |  | 118% | 92.2% | 76% | 112% | 94.8% | 99% | 75.4%
17 | CS(=O)(=O)Nc1cc(-c2ccc3ncnc(Nc4ccc5c(cnn5Cc5ccccc5F)c4)c3c2)cnc1Cl | 79.4% | 51% | -15.7% (active) | 49.1% | 46.3% | 37.5% | 26.3% | 25.9% | 17.5% | 15.3% |  | 23.3% | 43.2% | 30.6% |  | 27.3% | -14.1% (active) | 16.4% | 31.1% | 
